# Measured values from PubChem BioAssay.
# Values without a mark were called inactive. No rule for the calls is given here.
# Test: blockers of DNA damage checkpoint Chk1 activation – imaging, HeLa, hydroxyurea, phospho-Chk1 nuclear intensity, primary screen (AID 1187); also: test concentration not given here
# Conditions: hydroxyurea-induced phospho-Chk1 immunofluorescence imaging, higher = more signal
row,SMILES,z-score
1,Cc1cc(C)c(C(O)C2C=CC3C(=O)N(c4ccccc4)C(=O)C3N2Nc2ccc(C#N)cc2)c(C)c1 (stereo not given),0.0947
2,COCCOC(=O)N1C(=O)[C@@]2(c3cc(C#CCNC(N)=O)ccc31)[C@H](c1ccc(OCCO)cc1)N1[C@H](c3ccccc3)[C@H](c3ccccc3)OC(=O)[C@H]1[C@@H]2C(=O)N1CCc2cc(OC)c(OC)cc2C1,0.15
3,Cc1ccc(S[C@]2(C(=O)NCC(C)C)CC(=O)N(Cc3ccccc3)[C@@H]2c2ccc(CO)cc2I)cc1,0.556
4,C=CC(=C)C1=CCO[C@@H]1[C@H]1CCCN1S(=O)(=O)c1ccccc1[N+](=O)[O-],0.0588
5,COCC(=C=CC[C@@H](O)c1ccc(CO)o1)CCO,-0.68
6,[N-]=[N+]=Nc1ccccc1C[C@]1(C(=O)NCCN2CCOCC2)N=C(c2ccc(OCCCO)cc2)O[C@H]1c1ccccc1,0.535
7,COc1ccc(C(=O)Nc2cccc(CN3C(=O)[C@]4(O[C@H](CC(=O)N5CCC[C@H]5CO)[C@@H]([Si](C)(C)c5ccc(OC)cc5)[C@@H]4C)c4ccccc43)c2)cc1,0.131
8,CCCCCN1CC=CC23O[C@@H]4/C=C\CCC(C)OC(=O)C4[C@H]2C(=O)N(CCCCCO)[C@@H]3C1=O (stereo not given in full),0.131
9,CCCCCN1CC=CC23O[C@@H]4C=CCOC(=O)[C@@H]4[C@H]2C(=O)N(CCCO)[C@@H]3C1=O (stereo not given in full),0.402
10,O=C1O[C@H](c2ccccc2)[C@H](c2ccccc2)N2[C@H]1[C@@H](C(=O)Nc1nc3ccccc3s1)[C@]1(C(=O)Nc3ccccc31)[C@H]2c1ccc(O)cc1,0.134
11,O=C1O[C@H](c2ccccc2)[C@H](c2ccccc2)N2[C@H]1[C@@H](C(=O)O)[C@]1(C(=O)Nc3ccc(C#CC4=CCCCC4)cc31)[C@H]2c1ccc(OCCO)cc1,-0.0216
12,CC=CC(O)C1C=CC2C(=O)N(c3ccccc3)C(=O)C2N1Nc1ccc(C(C)C)cc1 (stereo not given),0.538
13,O=C1OCCC=C[C@H]2OC34C=CCN(Cc5ccccc5)C(=O)[C@H]3N(CCCCCO)C(=O)[C@@H]4C12 (stereo not given in full),0.534
14,COCCOC(=O)N1C(=O)[C@@]2(c3cc(C#CCNC(N)=O)ccc31)[C@H](c1ccc(O)cc1)N1[C@H](c3ccccc3)[C@H](c3ccccc3)OC(=O)[C@H]1[C@@H]2C(=O)Nc1nc2ccccc2s1,-0.669
15,O=C1O[C@H](c2ccccc2)[C@H](c2ccccc2)N2[C@H]1[C@@H](C(=O)O)[C@]1(C(=O)Nc3ccc(C#CC4(O)CCCCCC4)cc31)[C@H]2c1ccc(OCCO)cc1,-0.198
16,O=C1OCCC=C[C@H]2OC34C=CCN(c5ccc6ccccc6c5)C(=O)[C@H]3N(CCCCCO)C(=O)[C@@H]4C12 (stereo not given in full),0.891
17,Cc1ccc(S[C@]2(C(=O)NC3CC3)CC(=O)N(C3CCCCC3)[C@@H]2c2ccc(CO)cc2I)cc1,0.06
18,COc1cc2c(cc1O)C(C)N(Cc1cccc(OC(F)(F)F)c1)CC2 (stereo not given),-0.033
19,COc1ccc(C#Cc2ccc3c(c2)[C@]2(C(=O)N3)[C@H](c3ccc(O)cc3)N3[C@H](c4ccccc4)[C@H](c4ccccc4)OC(=O)[C@H]3[C@@H]2C(=O)N2CCCCCCC2)cc1,-0.0916
20,COC(=O)[C@@]1(Cc2ccccc2)[C@H]2c3cc(C(=O)N(C)C)n(Cc4cc(C)n(C)n4)c3C[C@H]2CN1C(=O)c1ccccc1,0.42
21,C=CC(COC(C)=O)NS(=O)(=O)c1ccc(Br)cc1 (stereo not given),0.253
22,COC(=O)c1c(CC[C@@H](CO)NC(=O)N[C@@H](Cc2ccccc2)Cn2cc(C3(O)CCCCC3)nn2)oc(C(C)=O)c1C(=O)OC,-0.145
23,COC(=O)C(CC#Cc1ccc2c(c1)[C@]1(C(=O)N2)[C@H](C(=O)NC[C@H](O)c2ccccc2)[C@H]2C(=O)O[C@H](c3ccccc3)[C@H](c3ccccc3)N2[C@@H]1c1ccc(OCCO)cc1)C(=O)OC,-0.136
24,C=CCC(OC(C)=O)[C@@H]1[C@@H](N(Cc2ccc(-c3cccc(C(F)(F)F)c3)o2)C(=O)c2ccc(C)cc2)c2cc(OCCCO)ccc2N1C(=O)c1ccc(-c2ccccc2)cc1 (stereo not given in full),-0.266
25,COc1cccc(C(=O)O[C@H]2CC[C@]3(C)C4=C(CCC3C2(C)C)[C@]2(C)CC[C@H]([C@H](C)CCCC(C)C)[C@@]2(C)CC4)c1 (stereo not given in full),1.77
